From PubChem
Mtb bLac sens: beta-lactam sensitization of Mtb H37Rv; M. tuberculosis H37Rv growth with meropenem, percent inhibition; 330,000 tested, 0.27% active; AID 434955; inhibition, % at 25 µM;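 also: growth measured after seven days incubation then overnight dye step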
Vc quorum ag-1: quorum light induction in luxS cqsA deficient V. cholerae; V. cholerae BH1578 lux reporter, luminescence, 6 h; activation, % at 18.7 µM; 350,000 tested, 0.16% active; AID 588436; in the data active = activation mostly above about 9.7%, no sharp cut-off; inconclusive = no clear call, values can overlap the other calls; inactive = mostly below about 3.7%
Rv3671c protease: inhibitors of M. tuberculosis serine protease Rv3671c. P9WHR9. inhibition, % at 5.96 µM. 320,000 tested, 0.048% active; in the data active = inhibition above about 38%;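 also: extracellular domain of Rv3671c used as enzyme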
Target sequence (P9WHR9 whole entry, looked up, the tested form may be a part): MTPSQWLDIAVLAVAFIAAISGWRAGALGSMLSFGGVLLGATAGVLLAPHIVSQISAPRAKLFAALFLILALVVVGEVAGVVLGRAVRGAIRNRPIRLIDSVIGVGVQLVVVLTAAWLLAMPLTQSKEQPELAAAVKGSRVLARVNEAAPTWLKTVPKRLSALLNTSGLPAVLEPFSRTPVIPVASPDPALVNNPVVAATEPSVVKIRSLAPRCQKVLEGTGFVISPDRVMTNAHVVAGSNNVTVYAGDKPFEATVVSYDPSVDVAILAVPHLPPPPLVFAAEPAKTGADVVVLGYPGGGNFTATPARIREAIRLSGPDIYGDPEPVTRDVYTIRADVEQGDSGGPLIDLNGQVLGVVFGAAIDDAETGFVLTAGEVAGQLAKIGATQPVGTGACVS
Mtb UGM inh: Mtb UDP-galactopyranose mutase inhibition. P9WIQ1. purified UGM, fluorescence polarization probe displacement. inhibition, % at 10 µM. 320,000 tested, 0.06% active. AID 504406; in the data active = inhibition above about 10%, passing the limit was not always enough; inconclusive = no clear call, values can overlap the other calls
FadD28 FP inh: inhibitors of Mycobacterium tuberculosis FadD28 bisubstrate binding; 360,000 tested, 0.22% active; FadD28 bisubstrate probe binding, fluorescence polarization; inhibition, % at 12.5 µM; in the data active = inhibition above about 8.5%, passing the limit was not always enough; inconclusive = no clear call, values can overlap the other calls
MazEF act: activators of E. coli MazEF toxin-antitoxin RNase. 350,000 tested, 0.32% active. FAM/BHQ RNA-DNA oligo cleavage fluorescence, 5 h. P0AE70. activation, % at 20 µM. AID 504720; in the data active = activation above about 50%
Target sequence (P0AE70 whole entry, looked up): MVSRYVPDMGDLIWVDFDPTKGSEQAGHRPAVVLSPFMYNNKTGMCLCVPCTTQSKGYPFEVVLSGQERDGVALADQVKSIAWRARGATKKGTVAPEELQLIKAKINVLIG
Vc quorum ag-2: quorum light induction in BH1578 reporter strain; shares compounds with Vc quorum ag-1; V. cholerae BH1578 lux reporter, luminescence, 6 h; activation, % at 50 µM; 620 tested, under 10 active; AID 602243
HeLa tox: kills HeLa cells within 24 hours; shares compounds with Vc quorum ag-1; HeLa viability, CellTiter-Glo ATP luminescence; activity change, negative = cytotoxicity, % at 35 µM; 25 tested, under 10 active; AID 624140;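 active = signal drop with fitted half-maximal concentration at or below twice the highest valid dose; inconclusive = flat curve with 30 to 70% loss, or poor fit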
Large screens that a line does not name were inactive (follow-up assays come after a bar, where shown). An excerpt weighted towards active compounds, which were near 0.74% of everything screened. Unless noted, no rule for the calls is given here.

CCCOc1ccc(-c2nc(OC)c3ccccc3n2)cc1	Vc quorum ag-1 25 | Vc quorum ag-2 inactive
Cn1c(CNC(=O)CNC(=O)c2ccc(C(C)(C)C)cc2)cc(=O)n(C)c1=O	none
CC(=O)Nc1ccc(NC(=O)CSc2nncn2C)cc1	none
O=C(NCc1cccc(C(F)(F)F)c1)c1cccc2c1C(=O)c1ccc(N3CCC(Cc4ccccc4)CC3)cc1S2(=O)=O	none
COc1ccc(C(=O)N2CCC(C(=O)N3CCN(Cc4ccccc4)CC3)CC2)cc1	none (no result: Vc quorum ag-1)
O=C(COC(=O)c1ccc(O)cc1)Nc1ccc(Cl)cc1	none (no result: Vc quorum ag-1, FadD28 FP inh)
O=C1CCC(=O)c2ccc3c4c(ccc1c24)CC3	none (no result: Mtb bLac sens, Rv3671c protease, Mtb UGM inh)
Fc1ccc(-[n+]2nc(Nc3ccccc3)sc2-c2c3ccccc3cc3ccccc23)cc1	none
CN(C)C(CNC(=O)c1ccc2nccnc2c1)c1ccco1 (stereo not given)	none
O=C(/C=C/c1ccc(OCCCF)cc1)NCc1ccc(Cl)cc1	Vc quorum ag-1 39 | Vc quorum ag-2 inactive
CC(=O)Nc1ccc(C(=O)N2CCCc3ccccc32)cc1	none
CC(=O)OCC(=O)C1(O)CCC2C3CCC4CC(O)CCC4(C)C3C(=O)CC21C (stereo not given)	none (no result: Mtb bLac sens, Rv3671c protease, Mtb UGM inh, MazEF act)
Cc1cc(C(=O)N2CCC2(C)C(=O)NS(=O)(=O)c2ccc(Cl)cc2)nn1C (stereo not given)	none (no result: Mtb bLac sens, Rv3671c protease, Mtb UGM inh, MazEF act)
CCn1nnnc1NCc1cccc(OC)c1	none (no result: Mtb bLac sens, Vc quorum ag-1, Rv3671c protease, Mtb UGM inh, FadD28 FP inh, MazEF act) | HeLa tox inactive
O=C(NC(NC(=S)Nc1cccc(C(=O)O)c1)C(Cl)(Cl)Cl)OCc1ccccc1 (stereo not given)	none
COCCCn1c(=S)[nH]c2ccc(N3CCOCC3)cc2c1=O	none | Vc quorum ag-2 inactive
Cc1ccc(C2=C(O)c3ccccc3C(=O)C2=O)cc1	none
Cc1cc(OC(F)F)ccc1NC(=S)NCCc1ccccc1	none | Vc quorum ag-2 inactive
CCOc1ccc(C(=O)OCC(=O)N2CCCC2)cc1	Vc quorum ag-1 25 | Vc quorum ag-2 inactive
COc1ccc(OCCOC(=O)c2cccs2)cc1	Vc quorum ag-1 524 | Vc quorum ag-2 inactive
COc1ccc(Cl)cc1NC(=O)CN1CCc2ccccc2C1	Vc quorum ag-1 107 | Vc quorum ag-2 inactive
COc1ccc(C(=O)COC(=O)/C=C/c2ccccc2)cc1	none
CC(=O)Nc1nn(C)c2nc3cc(C)ccc3cc12	none
CCSc1nnc(NC(=O)c2ccc3ccccc3n2)s1	none | Vc quorum ag-2 inactive
CN(C)C(=O)CCSc1nnc(-c2ccco2)o1	Vc quorum ag-1 101 | Vc quorum ag-2 inactive
Cc1ccc(N(CC(=O)NC2CCCC2)C(=O)c2nsc(Cl)c2Cl)cc1	none
O=c1c2ccccc2[nH]c(=S)n1CC1CCCO1 (stereo not given)	none (no result: Mtb UGM inh)
O=C(CCC1CCCN(C(=O)c2cc(F)ccc2F)C1)N1CCN(c2ccccn2)CC1 (stereo not given)	none (no result: Mtb bLac sens, Rv3671c protease, Mtb UGM inh)
c1ccc(Cc2nn[nH]n2)cc1	none (no result: Vc quorum ag-1)
COc1ccc(OCCOC(=O)CCS(=O)(=O)c2ccc(C)cc2)cc1	none | Vc quorum ag-2 inactive
CC1CCCN(C(=O)c2ccc3c(=O)n(Cc4ccc5c(c4)OCO5)c(=S)[nH]c3c2)C1 (stereo not given)	none | Vc quorum ag-2 inactive
C[C@H](CO)N1C[C@H](C)[C@@H](CN(C)Cc2ccc3c(c2)OCO3)Oc2cc(Br)ccc2S1(=O)=O	none (no result: Mtb bLac sens, Rv3671c protease, Mtb UGM inh)
COC(=O)Nc1ccc(S(=O)(=O)NCCO)cc1	none | Vc quorum ag-2 inactive
Cc1ccc(S(=O)(=O)N(C)c2ccc(OCC(=O)N3CCCCC3)cc2)cc1	none | Vc quorum ag-2 inactive
COc1ccc(CNc2ncnc3c2[nH]c2ccccc23)cc1	none
O=C(c1cccc(S(=O)(=O)N2CCc3ccccc32)c1)N1CCOCC1	Vc quorum ag-1 288 | Vc quorum ag-2 inactive
O=C(Cn1cc(C(F)(F)F)ccc1=O)NCc1ccc(F)cc1	none
COCCSc1ccccc1C(=O)Nc1nnc(COC)s1	none | Vc quorum ag-2 inactive
O=C(Nc1ccc(-c2cn3ccsc3n2)cc1)C1CC1	none
CCOC(=O)c1c(C)[nH]c(C)c1C(=O)COC(=O)c1cccc(S(=O)(=O)N(CC)CC)c1	none
Cc1ccccc1C(=O)Nc1ccc(-c2nc3ccc(C(=O)c4ccccc4)cc3[nH]2)cc1	none | Vc quorum ag-2 inactive
CCc1ccccc1NC(=O)C1CCCN1C(=O)Nc1ccc(C)cc1 (stereo not given)	none
CCOCCCNC(=O)C(NC(=O)CNC(=O)c1ccccc1)c1ccccc1 (stereo not given)	Vc quorum ag-1 28 | Vc quorum ag-2 inactive
CCOc1ccc(CNC(=O)c2ccco2)cc1	Vc quorum ag-1 60 | Vc quorum ag-2 inactive
Cc1ccc(S(=O)(=O)CCC(=O)N(C)C2CCCCC2)cc1	none
NS(=O)(=O)c1ccc(NC(=O)NC2CCCCC2)cc1	Vc quorum ag-1 32 | Vc quorum ag-2 inactive
COc1ccc(-c2nnn(CC(=O)c3ccc4c(c3)OCCO4)n2)cc1OC	Vc quorum ag-1 5.6 | Vc quorum ag-2 inactive
COc1ccccc1NC(=O)Cc1ccc(-c2ccccc2)cc1	Vc quorum ag-1 active | Vc quorum ag-2 inactive
CC(C)(C)OC(=O)N1CCC(NC(=O)c2nc[nH]c2C(=O)N2CCN(c3ccccc3)CC2)CC1	none
O=C(NC(c1ccc(-c2ccccc2)cc1)c1cnccn1)C1CCN(Cc2cccs2)CC1 (stereo not given)	none (no result: Mtb bLac sens, Rv3671c protease, Mtb UGM inh, MazEF act)
CCOc1ccc(CNc2nnnn2C)cc1	Vc quorum ag-1 active | Vc quorum ag-2 inactive
C(=N\Nc1nc2ccccc2[nH]1)/c1ccccc1	none
Cn1c2ccccc2c2cc(/C=N/NC(=O)c3ccc(O)cc3O)ccc21	none
CCCS(=O)(=O)N1CCCC(C(=O)NCc2ccc(C)cc2)C1 (stereo not given)	none | Vc quorum ag-2 inactive
CCCCCCCCOC(=O)C(NC(=O)CCC(=O)Nc1ccc(S(N)(=O)=O)cc1)C(O)c1ccccc1 (stereo not given)	Vc quorum ag-1 17 | Vc quorum ag-2 inactive
COC(=O)[C@H]1C[C@H](C(=O)O)[C@@H](C)C1(C)C	none | Vc quorum ag-2 inactive
O=C(NCCOc1ccc(Cl)cc1)c1ccco1	Vc quorum ag-1 425 | Vc quorum ag-2 inactive
COc1cc2c(c(OC)c1OC)C(c1ccc(C)cc1)CC(=O)O2 (stereo not given)	none (no result: Mtb bLac sens, Rv3671c protease, Mtb UGM inh) | Vc quorum ag-2 inactive
O=C(Nc1nnc(-c2ccc3c(c2)OCCO3)o1)C1CCCCC1	none (no result: Mtb bLac sens, Vc quorum ag-1) | HeLa tox inactive
Cc1cc(NC(=O)c2cc(-c3ccncc3)nc3ccccc23)ccc1Br	none
O=C(CSc1nnc2n1CCCN2)c1ccc([N+](=O)[O-])cc1	none
COc1ccc(NS(=O)(=O)c2cc(NC(=O)c3nc4nc(C)cc(C)n4n3)ccc2C)cc1	none
CC(C(=O)N1CCCCC1)N(C)CC(=O)Nc1cccc(F)c1 (stereo not given)	none (no result: Vc quorum ag-1, FadD28 FP inh)
